# Data from PubChem BioAssay (EPA / NIEHS).
# Active and inactive are the calls of the source. The calls were made as follows: active = hit-call score of the fitted dose curve at least 0.9, where 1 is the maximum; inactive = score below 0.9. Peptide text beside a SMILES is read from it.
# Assay: ATG_Ets_CIS: Attagene CIS-FACTORIAL HepG2 Assay for human Erythroblast Transformation Specific (ETS) (AID 2282941)
# Conditions: HepG2 ETS cis-reporter transcription, actives raise or lower the signal
# Procedure: ATG_CIS is a cell-based, multiplexed-readout assay that uses HepG2, a human liver cell line, with measurements taken at 24 hours after chemical dosing in a 24-well plate.ATG_Ets_CIS is one of 52 assay component(s) measured or calculated from the ATG_CIS assay. It is designed to make measurements of mRNA induction, a form of inducible reporter, as detected with fluorescence intensity signals by Reverse transcription polymerase chain reaction (RT-PCR) and Capillary electrophoresis technology.Data from the assay component ATG_Ets_CIS was analyzed into 1 assay endpoint. This assay endpoint, ATG_Ets_CIS, was analyzed with bidirectional fitting relative to DMSO as the negative control and baseline of activity. Using a type of inducible reporter, measures of mRNA for gain or loss-of-signal activity can be used to understand the reporter gene at the transcription factor-level as they relate to the gene ETS1. Furthermore, this assay endpoint can be referred to as a primary readout, because this assay has produced multiple assay endpoints where this one serves a reporter gene function. To generalize the intended target to other relatable targets, this assay endpoint is annotated to the dna binding intended target family, where the subfamily is winged helix-turn-helix.
# Human liver HepG2 cells are transiently transfected with multiple reporter transcription units (MRTUs) in 6-well plates using FuGene 6 reagent (Roche; 3 ml FuGene/1 mg DNA). The MRTU constructs are regulated by a cis-regulating element (promoter). […] A major difference between the CIS and TRANS system is that in CIS activities of endogenous TFs are measured, whereas the TRANS assay evaluates changes in activities of exogenous, chimeric NR-Gal4 proteins. […] At the end of 24 hour incubation, total RNA was isolated using TriZol reagent (Invitrogen). The isolated RNA is then reverse-transcribed using oligo(dT) primer and Mo-MLV reverse transcriptase (Invitrogen) with DNAse I (Ambion) treatment for 30 min. The one-tenth of the produced cDNA was amplified by PCR using Taq DNA polymerase (Invitrogen) and two reporter sequence-specific primers. The PCR products were fluorescently labeled by primer extension with 6-arboxyfluorescein (6-FAM) 5'-labeled reporter sequence-specific primer (2 min at 95 C, 20 s at 68 C and 10 min at 72 C) and these products were digested with 5U of HpaI (New England Biolabs) for 2h at 37 C. The fragments were purified using Qiaquick PCR columns (Qiagen), analyzed on an ABI 3130xL genetic analyzer (Applied Biosystems) with peak positions identified by using a set of X-rhodamine (ROX)-labeled MapMarker1000 molecular weight standards (BioVentures). The raw capillary electrophoresis data was processed using Attagraph software (Attagene).
row,Structure (SMILES),outcome
1,CC(=O)OCC=C(C)C,inactive
2,C1CCSC1,inactive
3,CCCC(CC)c1ccccc1 (stereo not given),inactive
4,O=C(O)C1CCC(C(=O)O)CC1 (stereo not given),inactive
5,CO[Si](CCCS)(OC)OC,inactive
6,Cn1cccc1,inactive
7,CCOC(=O)C1=NOC(c2ccccc2)(c2ccccc2)C1,inactive
8,CC(C)=CCCC(C)=CC#N,inactive
9,COC(=O)[C@H](Cc1ccccc1)NC(=O)[C@@H](N)CC(=O)O (H-Asp-Phe-OMe),inactive
10,CC(C)(C)C1CCC(=O)CC1,inactive
11,COC(=O)CC(C)CCC=C(C)C (stereo not given),inactive
12,O=C1CCCCC1C1CCCCC1 (stereo not given),inactive
13,CC1C(C)(C)C2=C(C(=O)CCC2)C1(C)C (stereo not given),inactive
14,C=CC(C)(O)CC/C=C(\C)CC (stereo not given),inactive
15,CC1OC(=O)C(C)OC1=O (stereo not given),inactive
16,CC1=CC(C)C(C=O)CC1 (stereo not given),inactive
17,CCC(C)(O)CCCC(C)C (stereo not given),inactive
18,COc1cc(O)c(C(=O)c2ccccc2)cc1S(=O)(=O)O,inactive
19,CCCCNS(=O)(=O)c1ccc(C)cc1,inactive
20,CC=CC(=O)OCC(C)C,inactive

row,Structure (SMILES),outcome
1,CCCCNC(=S)NCCCC,inactive
2,CCCCC(=O)O,inactive
3,CCOB(OCC)OCC,inactive
4,CCCCCCCCCCCCC,inactive
5,CCCCCCCCCCCCCc1ccccc1,inactive
6,CCC(C)C(=O)OC (stereo not given),inactive
7,Oc1ccc(-c2ccccc2)c(Cl)c1,inactive
8,CCC1(C)C(=O)N(Cl)C(=O)N1Cl (stereo not given),inactive
9,O=C(O[C@@H]1Cc2c(O)cc(O)cc2O[C@@H]1c1cc(O)c(O)c(O)c1)c1cc(O)c(O)c(O)c1,inactive
10,CC1(C)CCC[C@]2(C)[C@H]3CC(=O)O[C@]3(C)CC[C@@H]12,inactive
11,Nc1cccc(N)n1,inactive
12,CC(CCC(=O)O)(c1ccc(O)cc1)c1ccc(O)cc1,inactive
13,COC(=O)c1ccccc1C,inactive
14,CCc1cccc(CC)c1,inactive
15,CCC1COC(=O)O1 (stereo not given),inactive
16,COc1cc(C)ccc1O,inactive
17,CCOC(=O)c1ccccc1C,inactive
18,CC1(C)[C@@H]2CC[C@@]1(C)C(=O)C2,inactive
19,O=C1CCCCCCCCCCCN1,inactive
20,CCCCCCCCCCCCCC(=O)OC(C)C,inactive
